Measured values reported in PubChem BioAssay AID1159580 (chemical genetic matrix, 2015).
About 2,000 (36%) of roughly 5,500 compounds were called active. Inconclusive results (about 18%) are left out. No stated cut-off is given here; in the data, active means normalized growth mostly below about 0.91 (no sharp cut-off); inconclusive means no clear call, values can overlap the other calls; inactive means mostly above about 0.92. Some of the results follow.

Assay: chemical genetic growth profiling, strain panel (AID 1159580);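 further: tested at 20 µM; growth read once vehicle control cultures reached saturation at 30 °C; 1 = growth at the plate median or of vehicle wells; lower values mean less growth of the strain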
Conditions: S. cerevisiae deletion strains, growth OD

Measured: normalized growth

O=C(O)CS
inactive: locus YHR030C, strain SLT2, hits give low values 1.05 | locus YHR079C, strain IRE1, hits give low values 1.02 | locus YJL095W, strain BCK1, hits give low values 1.04 | locus YJR066W, strain TOR1, hits give low values 0.941 | locus YLR113W, strain HOG1, hits give low values 1.07 | locus YNL183C, strain NPR1, hits give low values 1.02 | locus YOR231W, strain MKK1, hits give low values 1.08 | locus YPL256C, strain CLN2, hits give low values 1.05
